High-throughput results deposited in PubChem BioAssay by National Center for Advancing Translational Sciences (NCATS).
TDP1 block: TDP1 (human) enzyme inhibition | recombinant TDP1, AlphaScreen DNA substrate cleavage | AID 485290 | 0.28% of 350,000 active | Potency, µM (series often up to 130 µM), hits mostly inhibitors; further: nearly all actives have a fitted effect of over 40% in size
Target sequence (Q9NUW8 whole entry, looked up): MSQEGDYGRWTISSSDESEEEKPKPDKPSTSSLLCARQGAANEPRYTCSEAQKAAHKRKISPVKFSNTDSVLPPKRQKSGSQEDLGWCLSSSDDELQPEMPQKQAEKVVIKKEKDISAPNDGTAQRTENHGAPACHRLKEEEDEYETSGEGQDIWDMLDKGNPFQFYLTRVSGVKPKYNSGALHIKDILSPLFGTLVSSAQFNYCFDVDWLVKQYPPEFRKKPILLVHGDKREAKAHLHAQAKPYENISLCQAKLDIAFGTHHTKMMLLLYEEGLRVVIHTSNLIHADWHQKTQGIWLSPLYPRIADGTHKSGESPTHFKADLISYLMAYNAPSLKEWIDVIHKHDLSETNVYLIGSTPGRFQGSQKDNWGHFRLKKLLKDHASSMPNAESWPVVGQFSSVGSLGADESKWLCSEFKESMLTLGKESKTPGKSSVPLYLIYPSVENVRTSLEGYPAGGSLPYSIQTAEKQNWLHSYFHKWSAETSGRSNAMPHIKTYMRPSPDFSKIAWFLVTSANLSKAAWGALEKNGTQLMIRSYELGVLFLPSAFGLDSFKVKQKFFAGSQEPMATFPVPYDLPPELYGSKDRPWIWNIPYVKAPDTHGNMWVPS
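Signal: AlphaScreen proximity between streptavidin donor and anti-FITC acceptor beads on intact substrate. Reaction: Tdp1 1 nM, substrate 15 nM final, 5 min RT after 15 min compound preincubation.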
ELG1 DNA repair: inhibitors of ELG1-dependent DNA repair in HEK293T cells; HEK293T ELG1-luciferase reporter, luminescence, 16 h; DNA damage induced by 5-fluorouridine; 2.3% of 330,000 active; Potency, µM (top dose mostly 46.1 µM), most hits filed as inhibitors; further: nearly all actives have a fitted effect of over 55% in size
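Overnight (16 hr) co-exposure of 2,000 cells/well to 5-fluorouridine and compound at 37 °C preceded detection. Luciferase was quantified via ONE-Glo luminescence; loss of signal denotes inhibition.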
Giardia kill: Giardia lamblia killing. Giardia lamblia trophozoite viability. 0.15% of 340,000 active. activity change, % at 7.66 µM, hits read low; in the data active means activity change below about -80%; inconclusive means between about -30% and that limit;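 further: parasites exposed to compound for two days anaerobically before the ATP read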
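Trophozoites 100 cells/well + cpd; 48 hrs, 37 deg C, anaerobic. ATPLite 1-Step added, 15-30 min RT, luminescence read (ATP-based viability).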
TDP1 cell CPT: DT40-hTDP1 cell growth loss with CPT; chicken DT40 Tdp1-/-;hTDP1 cells + 20 nM CPT, ATP luminescence, 48 h; AID 686979; 12% of 420,000 active; Potency, µM (highest dose often 46.2 µM), hits mostly inhibitors; further: nearly all actives have a fitted effect of over 55% in size
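Chicken DT40 Tdp1-/- cells complemented with human TDP1, 400 cells/well, exposed to compounds plus 20 nM camptothecin for at least 48 h at 37 C; viability read as ATP content by CellTiter-Glo luminescence.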
IL-1B inflam inh: blocks inflammasome-driven IL-1 beta release. activity change, % at 57.5 µM. AID 743279. 4.7% of 360,000 active. THP-1 LPS/ATP IL-1B secretion, AlphaLISA, 16 h; active compounds read low; in the data active means activity change below about -50%; inconclusive means mostly about -30% to -49%
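THP-1 cells pretreated 1 hr with compounds (up to 57.5 uM final), then stimulated with LPS (250 ng/mL final) plus ATP (1.25 mM final); secreted IL-1B measured by AlphaLISA after 16 hr, decreased signal indicating inhibition.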
TDP1 cell noCPT: qHTS for Inhibitors of human tyrosyl-DNA phosphodiesterase 1 (TDP1): qHTS in cells in absence of CPT. DT40 Tdp1-/- hTDP1 cells, no CPT, ATP luminescence, 48 h. Potency, µM (top dose mostly 46.2 µM), usual class: inhibitors. 15% of 420,000 active. AID 686978, 2013; further: nearly all actives have a fitted effect of over 55% in size
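DT40 Tdp1-/-;hTDP1 cells, no CPT (DMSO vehicle only), 400 cells/well; compounds pin-transferred; ≥48 hr, 37 °C; CellTiter-Glo 30 min RT dark, luminescence read.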
A number is an active result; - = inactive; ? = inconclusive; . = no result shown; ! = not active in a repeat; [ ] = dose if it differs, or a comment. Most compounds without a hit are left out; they make up all but 19% or so of the library. Unless noted, the call rests on the fitted dose curve; in most records, active means well fitted curve in the direction sought with a large enough effect; inconclusive means small, poorly fitted or top-dose-only effect, or another doubt; inactive means no such curve, though single readings can be large; an effect the other way counts as inactive or inconclusive.

SMILES	TDP1 block	ELG1 DNA repair	Giardia kill	TDP1 cell CPT	IL-1B inflam inh	TDP1 cell noCPT
O=C(COC(=O)c1ccc(F)c(S(=O)(=O)N2CCOCC2)c1)Nc1ccc(Cl)cn1	.	.	.	-	-	-
Cc1ccc(-c2cc(C(=O)NN=C3CCCC3)c3ccccc3n2)cc1	-	?	-	-	-	-
CCCc1c(-c2ccccc2)ncn1Cc1ccccc1OC	.	.	.	7.3µM	-	5.8µM
COCCn1c(C)cc(O)c(C(c2ccccc2)N2CCN(CCO)CC2)c1=O (centres undefined)	-	.	.	-	.	-
Cc1cc(N2CCCC2=O)cc(C)c1S(=O)(=O)NCCOc1ccccc1	-	?	-	8.2µM	?	?
Oc1ccc(C[C@H]2CNC(=S)N2CC2CCCN2C[C@H](Cc2ccccc2)N2C[C@H](Cc3ccc(O)cc3)N(CC3CCCCCC3)C2=S)cc1 (some centres undefined)	.	.	-	?	?	?
COc1ccc(NS(=O)(=O)c2ccc(-c3cnc(C4CC4)o3)cc2)cc1OC	-	1.8µM	-	2.1µM	-	1.6µM
CCOc1ccccc1NC(=O)CSc1c2c(nc3ccc(Cl)cc13)CCCC2	-	.	.	?	.	?
CCOc1ccccc1N/C(=N/c1nc(C)cc(C)n1)NC(=O)Nc1ccc(Cl)c(Cl)c1	-	-	.	.	.	.
O=C(CCSCCC(=O)Nc1ccccc1F)Nc1ccccc1F	-	-	-	-	-	-
N#Cc1ccc(CSc2ccc(S(=O)(=O)N3CCCCCC3)cn2)cc1	-	?	-	?	-	29µM
COc1cccc(CNC23CC4CC(CC(C4)C2)C3)c1OCc1ccccc1	-	?	-	9.2µM	-97	10µM
Cc1nc2ccccc2n1Cc1ccc(Cl)cc1	-	-	-	10.3µM!	-	7.31µM
CCCCOP(=O)(OCCCC)C1(NS(=O)(=O)c2ccccc2)C=CC(=O)c2ccccc21 (centres undefined)	-	?	-	16µM	-	23µM
O=C(Cn1c(SCCOc2ccccc2Cl)nc2ccccc21)N1CCOCC1	-	.	.	?	.	?
CCCN1C(=O)C2(c3ccccc31)c1c(oc3ccc(F)cc3c1=O)C(=O)N2CCCOC(C)C (centres undefined)	-	.	.	21µM	.	?
CN1OC[C@@H]2CN(S(=O)(=O)c3ccccc3)[C@H](c3ccc(N4CCCCC4)cc3)C[C@@H]21	.	.	.	?	-	?
CCn1c(Cn2nnc(-c3ccccc3)n2)nnc1SCC(=O)N1CCOCC1	-	-	-	-	-	-
COC(=O)C1C(=O)C2=C(CC1C)NC(C)=C(C(=O)OCCOc1ccccc1)C2c1ccc(C)o1 (centres undefined)	-	23.1µM	-	23.1µM	-	16.4µM
Cc1cc(NC2CCCCC2)nc2ccccc12	-	-	-	?	-91	16µM
CCOC(=O)c1cccc(NS(=O)(=O)c2c(C)nc3sc(C)cn3c2=O)c1	-	.	.	13µM	.	23.1µM
CCOc1ccc(NC(=O)Cc2coc3ccc(C)cc23)cc1	-	.	.	16µM	.	21µM
COC(=O)c1cc(F)c(-n2cncn2)c(F)c1	-	-	-	-	-	-
Cc1cccc(C(=O)N2CCc3cc(CNS(=O)(=O)c4ccc(F)c(Cl)c4)ccc32)c1	-	.	.	1.64µM	.	1.16µM
COc1cccc(CNCCc2c[nH]c3ccccc23)c1OCc1ccccc1	-	-	-	7.3µM	.	9.2µM
SMILES	TDP1 block	ELG1 DNA repair	Giardia kill	TDP1 cell CPT	IL-1B inflam inh	TDP1 cell noCPT
Cc1cccc(C(=O)N2CCc3cc(CNS(=O)(=O)c4ccc(Cl)s4)ccc32)c1	-	.	.	23.1µM	.	23.1µM
COc1ccc(CCNC(=O)c2nnn(CC(=O)Nc3cccc(F)c3)c2N)cc1OC	-	-	-	-	-98.2	-
Cc1ccc(C)c(C(=O)N2CCC(c3nc4c(nnn4Cc4ccccc4)c(=O)[nH]3)CC2)c1	-	.	.	?	.	8.2µM
CC12C=C(/C=C/c3ccc(C(F)(F)F)cc3)C(C)(C1)C(c1ccc(C(F)(F)F)cc1)CC2=O (centres undefined)	-[21 µM]	.	.	.	.	.
CNC(=O)OCc1nc(SSC(C)(C)C)n(C)c1COC(=O)NC	.	.	-	2.1µM	-100	2.1µM
Cc1nn(S(=O)(=O)c2ccc(Br)cc2)c(C)c1S(=O)(=O)N1CCCCCC1	-	.	.	-	.	-
COc1cccc(NC(=O)CN(C)C(=O)c2cccc(S(=O)(=O)Nc3ccc(C)cc3)c2)c1	-	?	-	-	-	-
Cc1ccc(Nc2c(-c3c[nH]c4ccccc34)nc3cc(C)ccn23)cc1	-	.	.	23µM	.	23µM
O=[N+]([O-])c1cccc(-c2nnc(-c3ccccc3)o2)c1	-	?	?	-	-	-
COC(=O)N1CCC2(CCCN(c3ccc(-c4ccccc4)cc3)C2)CC1	.	.	.	-	.	?
Cc1cccc(C)c1-n1nnnc1C1c2ccccc2C(=O)N1CCC(C)C (centres undefined)	.	.	.	?	-	?
COC(=O)c1ccc(-c2nc3ccc(C)cc3o2)cc1	-	?	-	10.3µM	-	8.2µM
CC(C)COc1cccc(C(=O)N(C)CC(=O)Nc2cccc3ccccc23)c1	-	-	-	18µM	-	18µM
CC(=O)c1ccc(COC(=O)c2cc3ccccc3oc2=O)cc1	.	?	-	-	-	-
O=C1C2C(C(=O)N1/N=C/c1cc(Br)cc([N+](=O)[O-])c1O)C1C=CC2C12CC2 (centres undefined)	-	-	-	?	?	16.4µM
CC(C)SC1=NC(C)(C)C=C(/C=C/c2ccc(Cl)cc2Cl)N1	-	-	-	?	-113	?
Nc1nc(NCCCN2CCOCC2)nc(NCc2ccccc2)c1[N+](=O)[O-]	-	-	-	-	.	?
CCOc1ccc(N(C(C)C(=O)N/N=C(\C)c2cccc(NC(=O)c3ccccc3)c2)S(C)(=O)=O)cc1 (centres undefined)	-	?	-	18µM	?	18µM
O=C(c1ccco1)N1CCN(C(=O)c2cn(-c3ccccc3)nc2-c2ccccc2)CC1	-	?	-	-	-	-
O=C(Nc1cc(S(=O)(=O)Nc2ccc(Cl)cc2)ccc1O)c1ccc(S(=O)(=O)N2CCCCCC2)cc1	-	?	-	?	-	21µM
COc1ccc(C(C#N)N2CCC(c3ccccc3)=N2)cc1OC (centres undefined)	-	-	-	-	-51	-
CCCCn1c(N)c(N(C)C(=O)c2cc3c(F)cccc3s2)c(=O)[nH]c1=O	-	?	-	-	-	-
CNC(=O)C1CCC(Cn2c(=O)c3sccc3n(CC(=O)Nc3ccc(C)c(C)c3)c2=O)CC1 (centres undefined)	-	.	.	9.2µM	.	9.2µM
CCc1ccc(NC(=O)C(CC)Sc2nc3cc4c(cc3c(=O)n2Cc2ccco2)OCO4)cc1 (centres undefined)	-	-	-	18µM	-	?
CC1(C(=O)NCc2ccccc2)CSCC(=O)N1C1CCN(Cc2ccccc2)CC1 (centres undefined)	.	.	.	-	?	-
CN(C)C(=O)CCc1ccc2c3c([nH]c2c1)[C@]1(CCc2ccccc2)[C@@H](C(=O)N2CCCCC2)C[C@H](CC(=O)NCCCn2ccnc2)C(=O)N1CC3	-	-	-	-	-	-
